Results from the supplement of paper PMC11732987, “Enantioselective OTUD7B fragment discovery through chemoproteomics screening and high-throughput optimisation” (Communications Chemistry, 2025).
Values without a mark were called inactive.

Legend:
Test in all cases: log2 ratio of Biotin-Ahx-Ub-VS probe labelling (fragment/DMSO); higher = less target engagement (more negative = stronger competition), active = hit call of the paper (q ≤ 0.05, log2 ratio ≤ -1)
Conditions in all cases: compound concentration: 200 uM; treatment time: 3 h
[1] = target: T1, ALG13 (UniProt Q9NP73)
T1 sequence (whole entry): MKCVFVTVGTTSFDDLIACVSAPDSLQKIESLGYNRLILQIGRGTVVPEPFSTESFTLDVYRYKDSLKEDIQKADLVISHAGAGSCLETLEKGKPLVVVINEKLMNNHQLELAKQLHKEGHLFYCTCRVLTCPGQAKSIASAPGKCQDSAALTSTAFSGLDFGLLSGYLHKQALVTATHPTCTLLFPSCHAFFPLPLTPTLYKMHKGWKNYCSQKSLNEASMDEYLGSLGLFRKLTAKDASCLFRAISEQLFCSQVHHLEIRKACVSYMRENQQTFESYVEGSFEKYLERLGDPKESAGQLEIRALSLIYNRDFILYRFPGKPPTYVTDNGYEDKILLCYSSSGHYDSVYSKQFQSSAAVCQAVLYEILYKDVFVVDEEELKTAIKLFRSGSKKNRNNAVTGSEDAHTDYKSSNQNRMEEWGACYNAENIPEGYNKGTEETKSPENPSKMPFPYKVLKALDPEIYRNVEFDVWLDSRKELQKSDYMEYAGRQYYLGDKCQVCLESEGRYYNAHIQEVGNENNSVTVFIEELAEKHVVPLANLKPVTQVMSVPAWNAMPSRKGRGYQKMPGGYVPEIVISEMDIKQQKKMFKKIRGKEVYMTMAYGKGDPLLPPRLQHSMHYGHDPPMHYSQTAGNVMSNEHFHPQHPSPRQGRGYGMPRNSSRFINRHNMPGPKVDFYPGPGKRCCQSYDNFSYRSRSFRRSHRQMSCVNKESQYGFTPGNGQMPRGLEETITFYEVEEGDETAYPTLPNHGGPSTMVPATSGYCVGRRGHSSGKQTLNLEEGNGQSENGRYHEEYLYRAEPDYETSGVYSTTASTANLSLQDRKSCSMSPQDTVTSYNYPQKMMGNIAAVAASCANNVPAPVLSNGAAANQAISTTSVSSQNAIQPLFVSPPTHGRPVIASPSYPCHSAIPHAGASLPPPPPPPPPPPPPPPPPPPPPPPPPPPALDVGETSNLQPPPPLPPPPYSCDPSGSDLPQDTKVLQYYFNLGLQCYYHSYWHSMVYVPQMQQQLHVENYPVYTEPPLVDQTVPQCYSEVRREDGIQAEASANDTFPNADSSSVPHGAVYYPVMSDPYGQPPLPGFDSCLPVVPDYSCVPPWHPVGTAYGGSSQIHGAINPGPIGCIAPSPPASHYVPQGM
Outline: (§1)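 The table lists average log2 ratios of fragment over vehicle, from an unpaired t-test on global-median-normalised Spectronaut label-free quantities. Proteins with ≥2 unique peptides were used. Samples were HEK293T lysate (495 µg) treated in triplicate with fragment at 200 µM or vehicle for 3 h, then with Biotin-Ahx-Ub-VS (0.5 µM final) for 1 h, with labelled DUBs NeutrAvidin-enriched and run by diaPASEF LC-MS/MS.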

[2] = target: ATXN3 (UniProt P54252)
Chain of ATXN3 (P54252 whole entry): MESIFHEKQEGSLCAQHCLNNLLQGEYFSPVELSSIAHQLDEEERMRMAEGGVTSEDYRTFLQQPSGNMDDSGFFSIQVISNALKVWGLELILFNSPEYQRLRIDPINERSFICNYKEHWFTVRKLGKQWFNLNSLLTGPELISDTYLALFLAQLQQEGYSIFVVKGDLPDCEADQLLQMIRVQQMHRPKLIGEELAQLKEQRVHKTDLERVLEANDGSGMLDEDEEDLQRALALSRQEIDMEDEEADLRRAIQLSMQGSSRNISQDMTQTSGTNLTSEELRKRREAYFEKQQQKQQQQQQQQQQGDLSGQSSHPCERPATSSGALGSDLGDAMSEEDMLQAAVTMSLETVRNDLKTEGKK
Outline: as §1

[3] = target: T2, BAP1 (UniProt Q92560)
T2 sequence (whole entry): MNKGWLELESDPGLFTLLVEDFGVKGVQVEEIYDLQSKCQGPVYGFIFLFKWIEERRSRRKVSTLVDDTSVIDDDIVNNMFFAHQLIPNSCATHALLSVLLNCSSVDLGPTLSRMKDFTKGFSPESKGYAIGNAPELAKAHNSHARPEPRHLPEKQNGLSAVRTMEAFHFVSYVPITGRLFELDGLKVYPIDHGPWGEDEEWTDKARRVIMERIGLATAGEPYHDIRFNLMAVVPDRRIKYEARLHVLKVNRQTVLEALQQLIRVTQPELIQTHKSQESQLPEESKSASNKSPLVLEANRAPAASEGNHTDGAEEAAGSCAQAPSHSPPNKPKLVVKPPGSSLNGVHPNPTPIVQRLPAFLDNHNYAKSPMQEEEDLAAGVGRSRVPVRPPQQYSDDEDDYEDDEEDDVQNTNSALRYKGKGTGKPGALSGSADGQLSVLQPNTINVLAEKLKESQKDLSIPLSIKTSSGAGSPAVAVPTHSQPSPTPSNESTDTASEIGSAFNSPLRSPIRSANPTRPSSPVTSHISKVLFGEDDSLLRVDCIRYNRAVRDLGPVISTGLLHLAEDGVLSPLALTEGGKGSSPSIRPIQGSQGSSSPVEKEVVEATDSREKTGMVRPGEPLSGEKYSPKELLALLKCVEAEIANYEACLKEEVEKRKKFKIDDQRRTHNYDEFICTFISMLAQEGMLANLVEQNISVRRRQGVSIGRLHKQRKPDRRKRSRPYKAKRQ
Outline: as §1

[4] = target: EIF3F (UniProt O00303)
Chain of EIF3F (O00303 whole entry): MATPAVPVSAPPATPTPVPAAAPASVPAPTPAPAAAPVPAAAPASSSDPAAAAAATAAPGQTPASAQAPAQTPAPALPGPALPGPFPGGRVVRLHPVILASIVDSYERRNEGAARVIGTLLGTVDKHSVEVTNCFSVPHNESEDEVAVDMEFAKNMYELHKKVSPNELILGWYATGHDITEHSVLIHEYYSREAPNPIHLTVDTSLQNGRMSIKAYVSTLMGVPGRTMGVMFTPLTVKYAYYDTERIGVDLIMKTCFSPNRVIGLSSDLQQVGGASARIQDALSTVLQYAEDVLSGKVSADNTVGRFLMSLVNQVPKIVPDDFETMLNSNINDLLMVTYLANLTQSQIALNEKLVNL
Outline: as §1

[5] = target: EIF3H (UniProt O15372)
Chain of EIF3H (O15372 whole entry): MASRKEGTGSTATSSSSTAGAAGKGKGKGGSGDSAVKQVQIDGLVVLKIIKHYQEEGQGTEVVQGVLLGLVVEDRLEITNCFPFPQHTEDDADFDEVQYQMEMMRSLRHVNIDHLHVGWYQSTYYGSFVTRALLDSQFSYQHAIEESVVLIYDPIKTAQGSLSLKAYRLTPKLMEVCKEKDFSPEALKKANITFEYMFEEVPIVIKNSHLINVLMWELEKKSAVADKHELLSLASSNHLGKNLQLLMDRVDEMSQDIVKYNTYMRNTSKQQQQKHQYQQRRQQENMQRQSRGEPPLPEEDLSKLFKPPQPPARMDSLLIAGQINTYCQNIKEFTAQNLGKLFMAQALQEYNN
Outline: as §1

[6] = target: T3, FAM105A (UniProt Q9NUU6)
T3 sequence (whole entry): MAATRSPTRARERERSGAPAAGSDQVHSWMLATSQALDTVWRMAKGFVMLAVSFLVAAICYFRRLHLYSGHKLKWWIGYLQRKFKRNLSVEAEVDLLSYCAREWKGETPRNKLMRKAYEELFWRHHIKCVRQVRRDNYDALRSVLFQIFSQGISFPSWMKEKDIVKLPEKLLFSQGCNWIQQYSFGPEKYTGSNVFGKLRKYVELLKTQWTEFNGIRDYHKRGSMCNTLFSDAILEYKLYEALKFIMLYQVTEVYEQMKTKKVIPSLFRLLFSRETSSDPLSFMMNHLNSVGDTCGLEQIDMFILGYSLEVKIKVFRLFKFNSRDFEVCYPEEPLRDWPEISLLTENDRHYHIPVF
Outline: as §1

[7] = target: OTUB1 (UniProt Q96FW1)
Chain of OTUB1 (Q96FW1 whole entry): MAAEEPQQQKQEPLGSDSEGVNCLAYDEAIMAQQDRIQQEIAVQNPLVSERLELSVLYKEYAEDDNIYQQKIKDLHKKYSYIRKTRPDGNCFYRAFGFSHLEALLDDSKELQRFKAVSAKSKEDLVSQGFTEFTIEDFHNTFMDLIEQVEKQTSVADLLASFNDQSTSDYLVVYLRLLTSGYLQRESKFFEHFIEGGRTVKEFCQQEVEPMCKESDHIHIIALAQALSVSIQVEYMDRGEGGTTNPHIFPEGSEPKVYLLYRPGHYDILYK
Outline: as §1

[8] = target: T4, OTUD4 (UniProt Q01804)
T4 sequence (whole entry): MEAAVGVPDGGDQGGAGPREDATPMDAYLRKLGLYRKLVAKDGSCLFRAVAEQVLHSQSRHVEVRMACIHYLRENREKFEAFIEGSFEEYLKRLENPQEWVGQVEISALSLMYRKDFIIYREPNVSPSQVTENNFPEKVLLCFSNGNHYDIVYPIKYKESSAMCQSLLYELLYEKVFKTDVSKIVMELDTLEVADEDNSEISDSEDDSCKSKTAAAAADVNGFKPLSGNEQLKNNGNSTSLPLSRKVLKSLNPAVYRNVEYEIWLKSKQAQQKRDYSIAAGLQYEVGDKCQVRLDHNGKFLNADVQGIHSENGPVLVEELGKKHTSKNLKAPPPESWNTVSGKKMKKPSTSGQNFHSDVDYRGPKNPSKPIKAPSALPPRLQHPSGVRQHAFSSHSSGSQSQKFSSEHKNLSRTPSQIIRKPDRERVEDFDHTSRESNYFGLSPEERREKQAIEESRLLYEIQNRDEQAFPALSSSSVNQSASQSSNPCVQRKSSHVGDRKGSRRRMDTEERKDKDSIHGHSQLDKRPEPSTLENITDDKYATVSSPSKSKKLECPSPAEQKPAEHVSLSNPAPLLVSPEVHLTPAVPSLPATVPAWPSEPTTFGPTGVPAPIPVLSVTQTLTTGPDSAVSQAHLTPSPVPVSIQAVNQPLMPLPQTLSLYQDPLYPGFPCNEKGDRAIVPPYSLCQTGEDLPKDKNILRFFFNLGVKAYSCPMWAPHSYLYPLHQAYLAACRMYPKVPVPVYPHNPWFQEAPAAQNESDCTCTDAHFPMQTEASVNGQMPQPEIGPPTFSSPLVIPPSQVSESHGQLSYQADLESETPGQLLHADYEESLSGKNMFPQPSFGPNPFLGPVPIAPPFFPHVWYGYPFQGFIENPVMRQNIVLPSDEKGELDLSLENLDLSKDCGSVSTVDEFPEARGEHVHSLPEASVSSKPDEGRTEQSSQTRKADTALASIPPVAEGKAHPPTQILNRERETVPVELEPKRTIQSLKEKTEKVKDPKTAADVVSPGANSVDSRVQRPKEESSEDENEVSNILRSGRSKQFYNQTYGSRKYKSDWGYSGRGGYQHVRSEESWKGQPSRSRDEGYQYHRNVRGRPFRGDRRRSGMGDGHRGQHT
Outline: as §1

[9] = target: T5, OTUD5 (UniProt Q96G74)
T5 sequence (whole entry): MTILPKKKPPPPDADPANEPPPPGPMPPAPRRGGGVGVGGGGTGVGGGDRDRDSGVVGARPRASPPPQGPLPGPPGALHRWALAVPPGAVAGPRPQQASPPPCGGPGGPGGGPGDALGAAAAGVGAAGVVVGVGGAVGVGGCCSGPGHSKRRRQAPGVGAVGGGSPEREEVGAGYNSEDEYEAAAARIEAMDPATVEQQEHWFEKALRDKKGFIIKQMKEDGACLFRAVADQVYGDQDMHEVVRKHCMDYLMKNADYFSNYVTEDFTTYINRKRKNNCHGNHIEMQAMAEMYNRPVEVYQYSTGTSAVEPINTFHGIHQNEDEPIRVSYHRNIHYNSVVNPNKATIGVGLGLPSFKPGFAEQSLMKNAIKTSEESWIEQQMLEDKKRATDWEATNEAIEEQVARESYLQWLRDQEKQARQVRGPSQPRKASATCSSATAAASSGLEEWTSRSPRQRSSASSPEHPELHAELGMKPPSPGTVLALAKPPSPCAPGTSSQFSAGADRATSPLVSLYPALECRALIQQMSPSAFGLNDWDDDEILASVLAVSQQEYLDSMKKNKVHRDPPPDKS
Outline: as §1

Row | SMILES | log2 ratio of Biotin-Ahx-Ub-VS probe labelling [1] | log2 ratio of Biotin-Ahx-Ub-VS probe labelling [2] | log2 ratio of Biotin-Ahx-Ub-VS probe labelling [3] | log2 ratio of Biotin-Ahx-Ub-VS probe labelling [4] | log2 ratio of Biotin-Ahx-Ub-VS probe labelling [5] | log2 ratio of Biotin-Ahx-Ub-VS probe labelling [6] | log2 ratio of Biotin-Ahx-Ub-VS probe labelling [7] | log2 ratio of Biotin-Ahx-Ub-VS probe labelling [8] | log2 ratio of Biotin-Ahx-Ub-VS probe labelling [9]
1 | Cl.O=C(CCl)N1CCc2ncncc2C1 | -0.17 | -0.297 | -0.732 | -0.328 | -0.29 | 0.0971 | -0.263 | -0.304 | -0.373
2 | Cl.O=C(CCl)N[C@H]1C[C@@H](n2cccn2)C1 | -0.266 | -0.161 | -1.24 (active) | -0.862 | 0.149 | -0.138 | -0.581 | -0.0468 | -0.587
3 | Cc1cccnc1NC(=O)C1CCN(C(=O)CCl)CC1.Cl | 0.0719 | -0.281 | -0.703 | -0.244 | 0.146 | -0.0889 | -0.251 | -0.365 | -0.447
4 | O=C(CCl)N1CCCC2CCCCC21 (stereo unspecified) | -0.21 | -0.321 | -0.281 | -0.196 | 0.299 | 0.212 | 0.0815 | -0.106 | -0.314
5 | O=C(CCl)NC1CCCCNC1=O (stereo unspecified) | -0.0613 | -0.417 | -0.683 | -0.598 | 0.103 | 0.229 | -0.231 | -0.342 | -0.397
6 | Cc1n[nH]c(=O)c2c(NC(=O)CCl)oc(C)c12 | 0.211 | 0.117 | 0.169 | 0.173 | 0.156 | -0.0353 | 0.329 | 0.0677 | -0.187
7 | Cc1ccc(CN(CCO)C(=O)CCl)cc1 | 0.163 | -0.225 | -1.12 (active) | 0.0155 | 0.0625 | 0.0195 | -0.0318 | -0.355 | -0.372
8 | CS(=O)(=O)N1CCCN(C(=O)CCl)CC1 | -0.306 | -0.428 | -0.451 | -0.0174 | 0.332 | -0.12 | -0.478 | -0.3 | -0.335
9 | CCN(C(=O)CCl)C1CCS(=O)(=O)C1 (stereo unspecified) | -0.231 | -0.159 | -0.0461 | -0.357 | 0.227 | 0.291 | -0.59 | -0.679 | -0.272
10 | CC(NC(=O)CCl)c1noc(Cc2ccccc2)n1 (stereo unspecified) | 0.107 | -0.275 | -2.73 (active) | -0.25 | -0.398 | -0.027 | 0.0412 | -0.692 | -0.271
11 | Cc1ccc(CNC(=O)CCl)nc1C.Cl | -0.419 | -0.055 | -1.57 (active) | -0.526 | 0.278 | -0.225 | -0.192 | -0.29 | -0.221
12 | O=C(CCl)N1CCC(O)(Cc2ccc(F)cc2)C1 (stereo unspecified) | -0.581 | -0.456 | -0.845 | -0.133 | -0.189 | -0.0755 | -0.0952 | -0.135 | -0.233
13 | N#Cc1ccc(CNC(=O)CCl)cc1 | -0.583 | -0.171 | -3.38 (active) | -0.0324 | 0.142 | -0.00692 | -0.0861 | -0.138 | -0.348
14 | O=C(CCl)N1CC=C(c2c[nH]c3ccccc23)CC1 | -0.249 | -1.2 (active) | -1.95 (active) | -0.308 | 0.184 | -0.087 | -0.218 | -0.412 | -1.27 (active)
